# PG9 Ab binder – binds the HIV-1 gp120 antibody PG9. TR-FRET gp120-PG9 antibody binding. inhibition, % at 6.7 µM. actives 0.43% (n = 360,000); in the data active means inhibition above about 8.5%
# ABCB6 inh 2 – inhibitors of human ABC transporter ABCB6; K562-ABCB6 porphyrin accumulation, flow cytometry, 1 h; active compounds read low; fluorescence ratio to DMSO, % at 10 µM; actives 0.19% (n = 360,000);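 active means fluorescence ratio to DMSO below 75%, the collection mean minus 3 SD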;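 further: signal is porphyrin accumulated inside mitochondria; lower ratio means ABCB6 inhibition with less porphyrin fluorescence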
# Target sequence (Q9NP58 whole entry, looked up): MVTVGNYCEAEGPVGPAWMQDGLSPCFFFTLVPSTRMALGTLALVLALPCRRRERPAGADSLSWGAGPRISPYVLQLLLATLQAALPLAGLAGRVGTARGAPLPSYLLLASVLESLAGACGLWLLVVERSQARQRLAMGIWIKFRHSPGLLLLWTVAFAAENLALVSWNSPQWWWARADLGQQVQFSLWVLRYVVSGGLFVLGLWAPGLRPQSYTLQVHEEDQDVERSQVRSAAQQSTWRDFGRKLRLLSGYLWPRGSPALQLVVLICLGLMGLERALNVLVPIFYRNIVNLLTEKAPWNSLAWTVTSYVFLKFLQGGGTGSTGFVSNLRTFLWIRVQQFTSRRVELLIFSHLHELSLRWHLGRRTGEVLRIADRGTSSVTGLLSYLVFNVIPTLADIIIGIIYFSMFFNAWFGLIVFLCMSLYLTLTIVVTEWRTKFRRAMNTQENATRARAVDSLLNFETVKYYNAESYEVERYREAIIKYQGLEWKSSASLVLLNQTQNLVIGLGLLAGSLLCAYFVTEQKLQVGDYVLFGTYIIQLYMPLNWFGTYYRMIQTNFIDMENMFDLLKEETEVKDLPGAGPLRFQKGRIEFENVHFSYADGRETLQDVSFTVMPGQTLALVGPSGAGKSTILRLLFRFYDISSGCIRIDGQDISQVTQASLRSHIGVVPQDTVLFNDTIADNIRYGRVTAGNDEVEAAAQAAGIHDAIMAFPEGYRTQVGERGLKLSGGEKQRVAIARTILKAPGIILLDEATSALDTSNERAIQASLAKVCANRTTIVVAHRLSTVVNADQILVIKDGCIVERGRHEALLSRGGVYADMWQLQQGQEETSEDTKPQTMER
# Granule exo inh – blocks lytic granule exocytosis. TALL-104 LAMP-1 surface exposure, flow cytometry; cells stimulated with thapsigargin and PMA. inhibition, % at 10 µM. actives 0.66% (n = 360,000). AID 651702;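 active means inhibition above about 55%, limit read from the data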
# rCAG RNA binder – molecules binding r(CAG) RNA repeats; r(CAG) RNA repeat, TO-PRO-1 dye displacement fluorescence; inhibition, % at 3 µM; actives 1.3% (n = 370,000);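 active means inhibition above the plate cutoff, the mean of all test compounds on that plate plus 3 SD, cut at about 35% in these data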;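 further: higher means more dye released from RNA so lower well fluorescence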
# rCAG bind conf – r(CAG) RNA repeat binding, confirmation; shares compounds with rCAG RNA binder; TO-PRO-1 dye displacement fluorescence; inhibition, % at 3 µM; actives 70% (n = 4,300); AID 652065;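 active means inhibition above a per-plate cutoff, the mean inhibition of sample wells plus 3 SD, cut at about 35% in these data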;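 further: loss of TO-PRO-1 fluorescence as compound displaces dye from 1x1 AA loop RNA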
# DNA CAG counter – DNA CAG dye complex inhibition counter-screen. shares compounds with rCAG RNA binder. d(CAG) DNA oligo TO-PRO-1 dye displacement, fluorescence. inhibition, % at 3 µM. actives 94% (n = 4,300). AID 652068;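 active means inhibition above its plate's cutoff, the mean test-well inhibition plus 3 SD, cut at about 4.8% in these data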;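 further: hits displace the dye from DNA and so lower well fluorescence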
# dCAG dye DR – DNA CAG dye complex inhibition, dose response counter-screen. actives 20% (n = 250). shares compounds with rCAG RNA binder. AID 686960. DNA CAG/GTC duplex TO-PRO-1 dye displacement fluorescence. IC50, µM; in the data active means IC50 below about 10 µM
# A number is an active result; 0 = inactive; - = no result shown. This is a sample that favours compounds with a hit; in the whole collection about 2.5% have one here.
SMILES,PG9 Ab binder,ABCB6 inh 2,Granule exo inh,rCAG RNA binder,rCAG bind conf,DNA CAG counter,others
CC1=Nc2ccc(C)cc2/C1=C/c1c(N)n2c(S(=O)(=O)C(C)C)nsc2nc1=O,0,0,0,80,75,37,
CC(=O)c1cn(CC(=O)Nc2cccc(C)c2C)c2ccccc12,0,0,0,0,-,-,
COc1ccc(NC(=O)Nc2nc(C(N)C3CCCCC3)cs2)cc1 (stereo unspecified),0,0,0,39.8,0,4.6,
Cc1cccn2c(=O)c3cc(C#N)c(=NC(=O)c4ccccc4)n(Cc4ccco4)c3nc12,0,0,0,36,0,11,
CCc1nnc(NS(=O)(=O)c2ccc(NC(=O)C(c3ccccc3)c3ccccc3)cc2)s1,0,0,0,84,72,34,dCAG dye DR=9.2
COc1ccccc1NC(=O)CSc1sc2c(O)cc(=O)[nH]c2c1C#N,0,0,0,52,0,8.2,
CC(Oc1ccc(Cl)cc1Cl)C(=O)NC1=NN(c2ccccc2)C(=O)C1 (stereo unspecified),0,0,0,57.7,53.5,24.9,
CSc1nc2c(c(=O)[nH]1)C(c1cccs1)C1=C(CCCC1=O)N2 (stereo unspecified),0,0,0,0,-,-,
O=C(O)c1ccc(Oc2ccccc2)o1,0,0,0,0,-,-,
CCCc1cc(=O)oc2cc(OCC(=O)NCc3cccs3)ccc12,0,0,0,0,-,-,
CC(=O)Nc1ccc(-c2nc3cc(Cl)ccc3o2)cc1,0,0,0,0,-,-,
CCOC(=O)C1Nc2ccc(OC(F)(F)F)cc2C2C=CCC12 (stereo unspecified),0,0,0,40,0,6.1,
O=C(Cc1c(F)cccc1Cl)N1CCN(S(=O)(=O)c2cccc(F)c2)CC1,0,0,0,0,-,-,
Fc1cccc(F)c1/C=C/c1ccc2ccccc2n1,0,0,0,0,-,-,
CC1=C(C(=O)Nc2ccccc2)C(c2ccc(Cl)cc2)n2c(s/c(=C/c3cccc(OCC(=O)O)c3)c2=O)=N1 (stereo unspecified),0,0,0,67.4,87.4,62.5,
CC(C)[C@H](NS(=O)(=O)c1cccc(C(F)(F)F)c1)C(=O)OCC(=O)NC(=O)NCc1ccco1,0,0,0,0,-,-,
COc1ccc(/C(N)=N/OC(=O)Cc2cccs2)cc1,0,0,0,46.7,0,0,
COC(=O)c1sc(SC)c(S(=O)(=O)C(C)C)c1N/N=C(\C#N)C(=O)c1ccccc1,0,0,0,52.1,70.9,22.5,dCAG dye DR=4.33
CCC(Sc1nc(C)cc(=O)[nH]1)C(=O)Nc1nc(-c2ccccc2)cs1 (stereo unspecified),0,0,0,48.5,60.1,22.6,
COc1cccc(NC(=O)CS(=O)(=O)Cc2nc(-c3ccc(C)cc3)oc2C)c1,0,0,0,0,-,-,
Cc1cccc(C(=O)NC(C(=O)Nc2ccc(S(=O)(=O)Nc3nccs3)cc2)C(C)C)c1 (stereo unspecified),0,0,0,41.5,34.7,12.9,
O=C(O)c1cc(N/N=C/c2ccncc2)ccc1Cl,0,0,0,0,-,-,
Cc1cccc(-c2cccc3c4c([nH]c23)[C@@H]2C[C@H](N(C)C(=O)Nc3ccccc3)[C@H]([C@H](C)O)CN2CC4)c1,-,-,-,0,-,-,
O=C(O)c1cccc(NC(=S)NC(=O)c2ccc(-c3ccccc3)cc2)c1,0,0,0,0,-,-,
O=S(=O)(Nc1nc2ccccc2nc1N1CCN(c2ccccc2)CC1)c1ccc(F)cc1,0,0,0,69,67,28,
SMILES,PG9 Ab binder,ABCB6 inh 2,Granule exo inh,rCAG RNA binder,rCAG bind conf,DNA CAG counter,others
O=C1CS/C(=C\[N+](=O)[O-])N1c1ccc(OC(F)(F)F)cc1,0,0,0,48.9,0,0,
COc1ccc(NC(=O)CSc2nc(O)cc(=O)[nH]2)c(OC)c1,0,0,0,47,0,0,
CCCCCCCCN1C(=O)[C@@H](CC(=O)N2CCN(C(=O)c3ccco3)CC2)C[C@@]2(C(=O)OC)C1=C[C@H](C(C)C)O[C@@H]2C1CC1,-,-,-,0,-,-,
COc1ccc(C(=O)O)cc1NC(=S)NC(=O)c1ccc(-c2ccc(Cl)cc2)o1,0,0,0,40,72,32,dCAG dye DR=7.7
CCOc1ncccc1C(=O)Nc1ccc2c(C)cc(=O)oc2c1,0,0,0,0,-,-,
Cc1cc(OCC(=O)N[C@@H](CSCc2ccccc2)C(=O)O)c2c(C)c(C)c(=O)oc2c1,0,0,0,49,54,13,
CC(CN1C(C)CCCC1C)OC(=O)c1cccc(Br)c1 (stereo unspecified),0,0,0,0,-,-,
Fc1ccc(-c2csc3ncnc(N4CCN(c5ccccc5)CC4)c23)cc1,0,0,0,0,-,-,
O=S(=O)(O)c1cc(Cl)cc(N=Nc2ccc(O)cc2O)c1O,0,0,0,90.5,67.1,31.4,
O=C(O)c1ccc(N/N=C/c2ccc(-c3ccccc3)cc2)cc1,0,0,0,61.8,71.9,25.4,
Cc1ccc(C(=O)NCc2ccc3c(c2)OCO3)o1,0,0,0,0,-,-,
COc1ccc(-c2csc(C(C#N)=C(O)CSc3nccn3C)n2)cc1OC,0,0,0,54.4,0,7.2,
CC(C)c1ccc(NC(=O)Nc2nc(C(N)C3CCCCC3)cs2)cc1 (stereo unspecified),0,0,0,34.6,0,5.5,
O=C(O)c1cccc(NC(=O)c2cccc(S(=O)(=O)N3CCc4ccccc43)c2)c1,0,0,0,0,-,-,
Cc1ccc(S(=O)(=O)N(C)C)cc1NC(=O)C1CCCCN1S(=O)(=O)c1ccccc1 (stereo unspecified),0,0,0,0,-,-,
CC1=CC(=C(C#N)C#N)C=C(C)N1CCN1CCN(C(=O)Nc2ccc(Cl)c(Cl)c2)CC1,0,0,0,0,-,-,
C[C@H]1O[C@@H](n2c3ccc(Cl)cc3c3ccc4c5cc(Cl)ccc5[nH]c4c32)[C@H](O)[C@H](O)[C@H]1O,-,-,-,77.6,54.4,42.5,
O=C(O)CSC(C(=O)Nc1ccc(Br)cc1)c1ccc(Cl)cc1 (stereo unspecified),0,0,0,37.2,0,5.4,
CCOc1cc(/C=C2/SC(=S)N(CC(=O)O)C2=O)ccc1OC(=O)c1cccs1,0,0,0,57.7,70.5,30.0,dCAG dye DR=0
COc1ccc(CCN(C)c2ncnc3sccc23)cc1OC,0,0,0,0,-,-,
COc1ccccc1NC(=O)c1cc2cc(Br)ccc2cc1O,0,0,0,71.5,48.6,25.4,
CC1CCc2nc3ccc(S(=O)(=O)N4CCC(C(=O)NC(C)c5ccccc5)CC4)cc3c(C(=O)O)c2C1 (stereo unspecified),0,0,0,37.9,45.0,13.7,
COc1ccc2ccccc2c1C=Nn1c(-c2n[nH]c3c2CCC3)n[nH]c1=S,-,-,-,48,49,18,
CCOc1ccc2nc(NC(=O)c3ccccn3)sc2c1,0,0,0,0,-,-,
CCOC(=O)N[C@H](C(=O)N1CCC[C@H]1C(=O)NC1CCCC1)C1CCCCC1,0,-,-,0,-,-,

# Screening results as filed in PubChem.
